According to PubChem BioAssay (NCATS):
Inconclusive results are not listed. Unless noted, calls come from the whole dose curve; as a rule, active = well fitted curve in either direction with a large enough effect (not every such curve was filed as active); inconclusive = small, poorly fitted or top-dose-only effect, or another doubt; inactive = flat fitted curve, though single readings scatter.

Experiments:
[1] = AP1 Signaling Pathway (AID 357); conditions: ME-180 AP-1-bla reporter, EGF-induced, beta-lactamase ratio, 5 h; at 17.2 µM (top of the series) unless noted;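 note: ME-180 reporter cells stimulated with EGF at its EC50 level; % is set by controls: 0 for no effect and ±100 for the full control effect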
Procedure, shortened: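 Modulation of EGF-driven AP-1 transcription was assessed with a beta-lactamase reporter in ME-180 cells. Compound and EC50 EGF were co-incubated 5 hours at 37 °C before 2.5-hour CCF4 loading at room temperature and dual-emission reading.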

[2] = NFAT Signaling Pathway (AID 444); conditions: Jurkat NFAT-bla M1, carbachol, beta-lactamase ratio, 5 h; at 17.2 µM (top of the series) unless noted;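 note: carbachol stimulus at about its EC50 of 1 µM final; % is set by controls: 0 for no effect and ±100 for the full control effect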
Procedure, shortened: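 Jurkat cells carrying an NFAT-driven β-lactamase reporter and co-transfected muscarinic M1 receptor were treated with compound plus carbachol (1 uM final, an EC50 level) for 5 h at 37 °C. CCF4 loading followed for 1 h at RT; 460/530 nm ratio gave %activity.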

[3] = Stat Signaling Pathway (AID 446); conditions: ME-180 (cervical carcinoma) SIE beta-lactamase reporter, IL-6 stimulated, 5 h; at 17.2 µM (top of the series) unless noted;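 note: ME-180 cervical cancer cells given 40 pM IL-6 alongside compound; SIE-controlled beta-lactamase reporter measured as 460/530 nm FRET emission ratio; % is set by controls: 0 for no effect and ±100 for the full control effect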
Procedure, shortened: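 Normalization used AC90 stimulation (300 pM IL-6) and AC90 inhibition (125 nM pan-JAK inhibitor at 40 pM IL-6). The underlying signal is SIE-driven beta-lactamase in ME-180 cells after 5 h IL-6 exposure with compound.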

[4] = target: Glucocorticoid receptor (Homo sapiens) (UniProt P04150); experiment: GR-GFP Redistribution (AID 450;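 active = compounds whose dose series gives a full or clear partial fitted curve of increased nuclear translocation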; note: potency is the fitted concentration of half-maximal effect)
Chain of Glucocorticoid receptor (Homo sapiens) (P04150 whole entry, looked up): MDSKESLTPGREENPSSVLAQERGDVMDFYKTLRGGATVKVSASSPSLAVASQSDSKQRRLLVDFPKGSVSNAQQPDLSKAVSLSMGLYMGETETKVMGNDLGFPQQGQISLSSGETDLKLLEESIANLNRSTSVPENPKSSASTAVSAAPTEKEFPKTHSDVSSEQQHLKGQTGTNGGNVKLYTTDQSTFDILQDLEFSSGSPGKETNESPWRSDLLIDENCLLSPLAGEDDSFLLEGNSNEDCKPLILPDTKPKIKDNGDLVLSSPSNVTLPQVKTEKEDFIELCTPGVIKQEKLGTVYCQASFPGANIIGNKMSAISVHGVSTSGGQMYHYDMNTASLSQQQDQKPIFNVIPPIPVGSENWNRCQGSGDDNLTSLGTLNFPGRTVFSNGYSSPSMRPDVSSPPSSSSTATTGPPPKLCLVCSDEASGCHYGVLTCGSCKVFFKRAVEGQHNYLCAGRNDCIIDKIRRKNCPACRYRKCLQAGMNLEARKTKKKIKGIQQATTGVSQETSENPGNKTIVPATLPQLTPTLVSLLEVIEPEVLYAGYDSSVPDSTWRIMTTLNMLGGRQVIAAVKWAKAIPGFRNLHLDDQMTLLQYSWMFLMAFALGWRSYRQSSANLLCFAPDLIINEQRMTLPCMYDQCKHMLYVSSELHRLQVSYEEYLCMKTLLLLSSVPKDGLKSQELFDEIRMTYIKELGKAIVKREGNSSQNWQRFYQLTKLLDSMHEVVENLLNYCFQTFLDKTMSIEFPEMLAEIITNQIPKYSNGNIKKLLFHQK

COCCOC(=O)c1c(C)nc(SCC(=O)Nc2ccc(C)cc2)c(C#N)c1-c1ccco1
inactive: activity change, negative = inhibition [1] -27.8% | activity change, negative = inhibition [2] -11.8% | activity, negative = inhibition [3] -18.9% | Potency [4] > 20.6 µM

CCc1cc(=O)oc2cc(C)c(CN3CCCC3)c(O)c12
inactive: activity change, negative = inhibition [1] -8.92% | activity change, negative = inhibition [2] -9.64% | activity, negative = inhibition [3] -10.7% | Potency [4] > 20.6 µM

O=C1C2ON(c3ccccc3)C(c3ccncc3)C2C(=O)N1c1ccc(Br)cc1 (stereo not given)
inactive: activity change, negative = inhibition [1] -1.42% | activity change, negative = inhibition [2] 10.7% | activity, negative = inhibition [3] -10.2% | Potency [4] > 20.6 µM

N#CC12CCCCC1CC1CCCCC1(C#N)N2Cc1ccccn1 (stereo not given)
inactive: activity change, negative = inhibition [1] 3.99% | activity change, negative = inhibition [2] -14.8% | activity, negative = inhibition [3] 19.1% | Potency [4] > 20.6 µM

O=C1OC2CCC1(c1ccccc1)C2 (stereo not given)
inactive: activity change, negative = inhibition [1] -4.71% | activity change, negative = inhibition [2] 10% | activity, negative = inhibition [3] -3.95% | Potency [4] > 20.6 µM

CCOC(=O)C(C)Oc1ccc2c(C)cc(=O)oc2c1C(C)=O (stereo not given)
inactive: activity change, negative = inhibition [1] 3.53% | activity change, negative = inhibition [2] 2.57% | activity, negative = inhibition [3] 4.2% | Potency [4] > 20.6 µM

NC(=O)CSc1c[nH]c2ccccc12
inactive: activity change, negative = inhibition [1] 2.78% | activity change, negative = inhibition [2] 0.963% | activity, negative = inhibition [3] -0.854% | Potency [4] > 20.6 µM

O=C(NCCO)C1(c2ccccc2)CCCC1
inactive: activity change, negative = inhibition [1] 15.9% | activity change, negative = inhibition [2] -7.5% | activity, negative = inhibition [3] 2.26% | Potency [4] > 20.6 µM

O=S(=O)(/C=C/c1ccccc1)Nc1ccc2c(c1)OCO2
inactive: activity change, negative = inhibition [1] -20.8% | activity change, negative = inhibition [2] -26.9% | activity, negative = inhibition [3] -22.1% | Potency [4] > 20.6 µM

COC(=O)CNc1nc(-c2cccnc2)nc2ccccc12
inactive: activity change, negative = inhibition [1] -12.5% | activity change, negative = inhibition [2] -5.87% | activity, negative = inhibition [3] -8.59% | Potency [4] > 20.6 µM

CCCOc1ccc(/C(O)=C2/C(=O)C(=O)N(CCCN3CCOCC3)C2c2ccncc2)cc1 (stereo not given)
inactive: activity change, negative = inhibition [1] -5.76% | activity change, negative = inhibition [2] 16.4% | activity, negative = inhibition [3] 5.77% | Potency [4] > 20.6 µM

O=C1OC(N2CCN(C/C=C/c3ccccc3)CC2)c2ccccc21 (stereo not given)
inactive: activity change, negative = inhibition [1] 7.53% | activity change, negative = inhibition [2] 10.2% | activity, negative = inhibition [3] 0.214% | Potency [4] > 20.6 µM

C=CCc1c(C)c(C#N)c2nc3ccccc3n2c1N1CCN(C)CC1
inactive: activity change, negative = inhibition [1] -17.1% | activity change, negative = inhibition [2] 4.5% | activity, negative = inhibition [3] 3.98% | Potency [4] > 20.6 µM

CCN(CC)CCN1C(=O)C(=O)/C(=C(/O)c2ccc(OC(C)C)cc2)C1c1ccncc1 (stereo not given)
inactive: activity change, negative = inhibition [1] -12% | activity change, negative = inhibition [2] 0.331% | activity, negative = inhibition [3] -2.31% | Potency [4] > 20.6 µM

COc1cccc(C2/C(=C(/O)c3ccc(C)cc3)C(=O)C(=O)N2Cc2ccco2)c1 (stereo not given)
inactive: activity change, negative = inhibition [1] 2.99% | activity change, negative = inhibition [2] -8.9% | activity, negative = inhibition [3] -9.32% | Potency [4] > 20.6 µM

CCCCOC(=O)CCc1nc2ccccc2[nH]1
inactive: activity change, negative = inhibition [1] 5.71% | activity change, negative = inhibition [2] -0.459% | activity, negative = inhibition [3] 6.02% | Potency [4] > 20.6 µM

CN(C)C(CN1C(=O)C2CC=CCC2C1=O)c1cn(C)c2ccccc12 (stereo not given)
inactive: activity change, negative = inhibition [1] 10.2% | activity change, negative = inhibition [2] 4.1% | activity, negative = inhibition [3] -3.79% | Potency [4] > 20.6 µM

CC(C)=CCC(C)(C)CNC(=O)NC1CCCCC1
inactive: activity change, negative = inhibition [1] -8.2% | activity change, negative = inhibition [2] 19% | activity, negative = inhibition [3] 10.9% | Potency [4] > 20.6 µM

c1ccc(CN2CCN(c3nc(-c4ccccn4)nc4ccccc34)CC2)cc1
inactive: activity change, negative = inhibition [1] 14.9% | activity change, negative = inhibition [2] -29% | activity, negative = inhibition [3] 6.73% | Potency [4] > 20.6 µM

CCCc1nc2n[nH]c(N)c2c2c1CCCC2
inactive: activity change, negative = inhibition [1] 6.52% | activity change, negative = inhibition [2] -0.387% | activity, negative = inhibition [3] 12.6% | Potency [4] > 20.6 µM

CC(=O)C1=C(O)C(=O)N(c2cccc(C(=O)O)c2)C1c1ccccc1F (stereo not given)
inactive: activity change, negative = inhibition [1] -4.91% | activity change, negative = inhibition [2] 3.23% | activity, negative = inhibition [3] 10.6% | Potency [4] > 20.6 µM

C=C(C)CN(CC)CCC(=O)Nc1ccc(OC)cc1OC
inactive: activity change, negative = inhibition [1] -7.43% | activity change, negative = inhibition [2] 3.18% | activity, negative = inhibition [3] 6.14% | Potency [4] > 20.6 µM

Cc1ccc(-c2ccccc2NC(=O)C2C3C=CC(C3)C2C(=O)O)o1 (stereo not given)
inactive: activity change, negative = inhibition [1] -3.25% | activity change, negative = inhibition [2] -9.53% | activity, negative = inhibition [3] 11.2% | Potency [4] > 20.6 µM

COc1cc(C2C(C(C)=O)=C(O)C(=O)N2c2ccc(Br)cn2)ccc1O (stereo not given)
inactive: activity change, negative = inhibition [1] 2.47% | activity change, negative = inhibition [2] -15.5% | activity, negative = inhibition [3] -8.75% | Potency [4] > 20.6 µM

CN=C1c2c(-c3ccccc3)c3cc(OC)ccc3n2CCN1C
inactive: activity change, negative = inhibition [1] 24.6% | activity change, negative = inhibition [2] -8.39% | activity, negative = inhibition [3] -1.77% | Potency [4] > 20.6 µM
